Test [1] has as its target Vitamin D3 receptor (Homo sapiens) (UniProt P11473). Nature of the test: qHTS assay for small molecule antagonists of vitamin D receptor signaling (AID 588541).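 Further: receptor activated by calcitriol during compound treatment; series mostly up to about 77 µM; on the % scale 0 is the no-effect control and ±100 the full control effect.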 An outline of the steps:
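Antagonist-mode beta-lactamase reporter assay: HEK293T VDR-UAS-bla cells were exposed to titrated compound alongside 1-alpha,25-dihydroxyvitamin D3 at 3 nM final for 16 h. Values were normalized to the 50 nM agonist control and DMSO basal, with IC50 and efficacy from Hill equation fits.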
(qHTS replaces the single test concentration by a dilution series.)

For test [2] the target is unchanged. Nature of the test: qHTS assay for small molecule agonists of vitamin D receptor signaling (AID 588543).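 Further: 0% = DMSO basal and 100% = reference agonist control.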 The essentials: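 GeneBLAzer VDR-UAS-bla HEK293T cells in 2% charcoal-stripped FBS medium were dosed with compound titrations for 16 h at 37 °C; CCF4 β-lactamase readout (405 nm ex, 460/530 nm em). EC50 and efficacy from Hill fits, normalized to 50 nM calcitriol (100%) and DMSO (0%).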

Test [3] in a line: qHTS assay for small molecule agonists of retinoid X receptor alpha signaling (AID 588544).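 On activation: 0% = DMSO basal wells and 100% = reference agonist.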 As to conditions: HEK293T RXRa-UAS-bla, beta-lactamase reporter, 18 h; 530 nm emission.
The target in test [4] is Retinoic acid receptor RXR-alpha (Homo sapiens) (UniProt P19793). The description is as above.
Retinoic acid receptor RXR-alpha (Homo sapiens), sequence (P19793 whole entry, looked up): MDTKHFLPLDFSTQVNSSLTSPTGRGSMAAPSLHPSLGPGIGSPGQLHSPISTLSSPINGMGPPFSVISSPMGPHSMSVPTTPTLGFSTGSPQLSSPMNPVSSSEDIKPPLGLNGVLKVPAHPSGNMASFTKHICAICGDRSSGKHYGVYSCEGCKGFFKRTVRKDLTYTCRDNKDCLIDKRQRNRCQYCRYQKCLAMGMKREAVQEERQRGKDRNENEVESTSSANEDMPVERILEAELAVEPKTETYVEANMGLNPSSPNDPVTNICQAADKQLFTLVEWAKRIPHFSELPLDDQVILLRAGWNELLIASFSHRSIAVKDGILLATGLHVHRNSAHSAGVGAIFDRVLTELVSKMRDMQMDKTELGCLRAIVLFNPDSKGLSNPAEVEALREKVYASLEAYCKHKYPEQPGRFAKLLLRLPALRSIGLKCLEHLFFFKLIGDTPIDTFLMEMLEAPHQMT
Test [5] has as its target Thyroid hormone receptor beta (Homo sapiens) (UniProt P10828). Description: qHTS assay for small molecule agonists of thyroid hormone receptor beta signaling (AID 588545).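 Further: 0% = DMSO only and 100% = 10 nM T3.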 The essentials:
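Stimulation of a TR-driven beta-lactamase reporter was quantified in GripTite HEK 293 cells. Compound series ran for 18 hrs; curves were normalized to T3 and DMSO controls and fitted to yield EC50.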

A short description of test [6]: qHTS assay for small molecule antagonists of retinoid X receptor alpha signaling (AID 588546; active means well fitted inhibition curve with a large enough effect in the signal ratio, with a control signal flat, not every such curve was filed as active; the % refers to the signal ratio;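 further: cells stimulated with 9-cis-retinoic acid as agonist; on the % scale 0 is the no-effect control and ±100 the full control effect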). As to conditions: HEK293T RXRa-UAS-bla, beta-lactamase ratio, antagonist mode; measured here: W530 green channel, cytotoxicity proxy. An outline of the steps:
(§1)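 Beta-lactamase reporter inhibition, read as CCF4 fluorescence ratio (ex 405, em 460/530 nm) after 2 h at RT. HEK293T UAS-bla cells, 2500/well, were stimulated with 9-cis-RA at 500 or 100 nM final alongside test compound for 18 h at 37 C.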

Test [7] addresses Retinoic acid receptor RXR-alpha (Homo sapiens) (UniProt P19793). The test is described as above. As to conditions: HEK293T RXRa-UAS-bla, beta-lactamase ratio, antagonist mode. The essentials: as §1
Test [8] can be described thus: qHTS assay for small molecule activators of the nuclear factor-kappa B (NF-kB) signaling pathway (AID 651749; active means well fitted activation curve with a large enough effect in the signal ratio; the % refers to the signal ratio; further: series mostly up to about 77 µM; % of control where 0% means no effect). As to conditions: NF-kB-bla ME-180 cells, beta-lactamase FRET ratio, 16 h; activation: stronger effect = higher value. An outline of the steps: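 FRET-based beta-lactamase detection in ME-180 cells reports NF-kB response-element-driven transcription following overnight (16 hr) compound treatment.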

The nature of test [9]: qHTS assay for small molecule agonists of the antioxidant response element (ARE) signaling pathway measured by Nrf2-dependant transcriptional activity (AID 720636; active means well fitted curve in the direction sought with a large enough effect in the repeat runs; an effect the other way counts as inactive or inconclusive;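 further: HepG2 cells with an ARE-driven luciferase reporter; % of control where 0% means no effect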). An outline of the steps:
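First, ARE-luc HepG2 cells attached for 6 hr at 37 C in 1% dialyzed FBS medium. Next, compound or DMSO was added and incubated 16 hr. Finally, ONE-Glo reagent was added and luminescence measured after 30 min.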

Test [10] in a line: qHTS assay for cell viability of HEK293 cells (AID 743288; active means well fitted curve in the direction sought with a large enough effect; an effect the other way counts as inactive or inconclusive; further: on the % scale 0 is the no-effect control and ±100 the full control effect; nearly all actives have a fitted effect of over 50% in size). As to conditions: ATP luminescence (CellTiter-Glo), 18 h; max response: stronger effect = lower value. The essentials:
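After 18 h compound exposure at 37 C, parental HEK293 cells (2,000/well) are lysed with CellTiter-Glo and luminescence is read following 30 min at room temperature.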

Test [11] is described as follows: qHTS assay for cell viability of the p53RE-bla HCT-116 cell line (AID 743292; active means well fitted curve in the direction sought with a large enough effect; an effect the other way counts as inactive or inconclusive; further: on the % scale 0 is the no-effect control and ±100 the full control effect; nearly all actives have a fitted effect of over 55% in size). An outline of the steps: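 Quantitative high-throughput format: compounds in DMSO were pinned onto p53RE-bla HCT-116 cells (4,000/well) and incubated 16 h at 37 C. Total intracellular ATP, read by CellTiter-Glo luminescence, reflects viable cell number.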
The target in test [12] is Nuclear receptor subfamily 1 group I member 2 (Rattus norvegicus) (UniProt Q9R1A7). Description: qHTS assay for small molecule activators of the rat pregnane X receptor (rPXR) signaling pathway (AID 651751; call rule not given here; further: 0% is about no effect). As to conditions: rPXR reporter cells, luciferase (One-Glo), 24 h.
Nuclear receptor subfamily 1 group I member 2 (Rattus norvegicus), sequence (Q9R1A7 whole entry, looked up): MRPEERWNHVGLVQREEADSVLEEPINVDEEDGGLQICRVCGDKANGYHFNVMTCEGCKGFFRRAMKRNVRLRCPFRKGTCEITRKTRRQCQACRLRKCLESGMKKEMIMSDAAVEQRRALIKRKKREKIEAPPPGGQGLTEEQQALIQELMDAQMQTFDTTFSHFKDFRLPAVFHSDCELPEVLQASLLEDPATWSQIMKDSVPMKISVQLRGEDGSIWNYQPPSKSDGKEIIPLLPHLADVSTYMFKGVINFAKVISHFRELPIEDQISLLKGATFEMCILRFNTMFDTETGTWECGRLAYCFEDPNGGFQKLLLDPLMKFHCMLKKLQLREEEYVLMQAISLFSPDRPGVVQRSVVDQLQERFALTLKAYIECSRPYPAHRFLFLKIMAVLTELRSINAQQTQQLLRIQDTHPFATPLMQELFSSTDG
Test [13] can be described thus: qHTS assay for small molecule activators of the human pregnane X receptor (PXR) signaling pathway (AID 720659; call rule not given here; further: 0% is about no effect).
Test [14] is described as follows: qHTS assay for small molecule antagonists of peroxisome proliferator-activated receptor delta signaling (AID 588535; active means well fitted inhibition curve with a large enough effect in the signal ratio, with a control signal flat, not every such curve was filed as active; the % refers to the signal ratio;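 on max response: cells co-treated with a PPAR-delta agonist as stimulator during compound exposure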). As to conditions: HEK293T PPARd-UAS-bla, beta-lactamase FRET ratio, 18 h; 460 nm channel. An outline of the steps: (§2)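 Antagonist-mode qHTS using GeneBLAzer PPAR-delta-UAS-bla HEK293T cells; compound exposure 18 hrs at 37 C over a titration. Ratiometric CCF4 fluorescence at 460/530 nm; concentration-response points fitted to the Hill equation.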

Test [15] has as its target Peroxisome proliferator-activated receptor delta (Homo sapiens) (UniProt Q03181). Described as above. The essentials:
as §2

Test [16] concerns the target Peroxisome proliferator-activated receptor gamma (Homo sapiens) (UniProt P37231). Description: qHTS assay for small molecule agonists of peroxisome proliferator-activated receptor gamma signaling (AID 588536; active means well fitted curve in the direction sought with a large enough effect in the signal ratio, with a control signal flat, not every such curve was filed as active; the % refers to the signal ratio;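 further: 0% = DMSO basal wells and 100% = rosiglitazone at 2 µM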). An outline of the steps:
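This is an agonist-mode beta-lactamase reporter assay in HEK293 PPAR-gamma-UAS-bla cells with 1% charcoal/dextran FBS. Compound titrations ran 16 h at 37 C before CCF4 detection. EC50 and efficacy are Hill fits scaled to 2 uM rosiglitazone (100%) and DMSO basal.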

Test [17] in a line: qHTS assay for small molecule activators of the p53 signaling pathway (AID 651743; active means well fitted activation curve with a large enough effect in the signal ratio, not every such curve was filed as active; the % refers to the signal ratio; further: series mostly up to about 92 µM; % of control where 0% means no effect). As to conditions: HCT-116 p53RE-bla, beta-lactamase FRET ratio, 16 h; activation: stronger effect = higher value. An outline of the steps: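 A beta-lactamase reporter under p53 response element control, stably carried by HCT-116 cells, reported pathway activation. Test compounds were applied for 16 hours at 37 C, and fluorescence was measured 2 hours after adding the B/G FRET substrate.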

Test [18] deals with Peroxisome proliferator-activated receptor alpha (Homo sapiens) (UniProt Q07869). Description: qHTS assay for small molecule agonists of the peroxisome proliferator-activated receptor alpha (PPARalpha) signaling pathway (AID 651778; active means well fitted curve in the direction sought with a large enough effect; an effect the other way counts as inactive or inconclusive; further: % of control where 0% means no effect). As to conditions: PathHunter PPARalpha complementation, chemiluminescence, 6 h; max response: stronger effect = higher value. An outline of the steps:
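Chemiluminescence from complemented enzyme reported PPARalpha activation in cells after 6 hr of compound treatment at 37 C. The detection reagent was incubated for 60 min at room temperature, and compounds were scored as agonists.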

Test [19] is described as follows: qHTS assay for small molecule agonists of the antioxidant response element (ARE) signaling pathway measured by Nrf2-dependant transcriptional activity - cell viability counter screen (AID 720653; active means well fitted curve in the direction sought with a large enough effect in the repeat runs; an effect the other way counts as inactive or inconclusive; further: on the % scale 0 is the no-effect control and ±100 the full control effect). As to conditions: ARE-bla HepG2 viability, CellTiter-Glo ATP luminescence, 16 h; max response: stronger effect = lower value. An outline of the steps:
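Cytotoxicity counter screen: intracellular ATP quantified by CellTiter-Glo luminescence in the same ARE-bla HepG2 plates, after 16 h compound exposure and a 2 h beta-lactamase substrate step.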

Test [20] can be described thus: qHTS assay for environmental chemicals that activate the Aryl hydrocarbon Receptor (AhR) signaling pathway (AID 651777; active means well fitted curve in the direction sought with a large enough effect; an effect the other way counts as inactive or inconclusive; further: % of control where 0% means no effect; nearly all actives have a fitted effect of over 15% in size). As to conditions: 1A2-DRE human hepatoma cells, luciferase, 24 h; activation: stronger effect = higher value. The essentials: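 AhR activation is scored as a rise in luciferase from a stable DRE–CYP1A2 promoter construct in human hepatoma cells. Treatment lasts 24 hr at 37 C; detection uses One-Glo after 30 min at room temperature.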

Inconclusive results are not listed. Activity calls are given as the source filed them. Unless noted, the call rests on the fitted dose curve.

Peroxisome proliferator-activated receptor delta (Homo sapiens), sequence (Q03181 whole entry, looked up): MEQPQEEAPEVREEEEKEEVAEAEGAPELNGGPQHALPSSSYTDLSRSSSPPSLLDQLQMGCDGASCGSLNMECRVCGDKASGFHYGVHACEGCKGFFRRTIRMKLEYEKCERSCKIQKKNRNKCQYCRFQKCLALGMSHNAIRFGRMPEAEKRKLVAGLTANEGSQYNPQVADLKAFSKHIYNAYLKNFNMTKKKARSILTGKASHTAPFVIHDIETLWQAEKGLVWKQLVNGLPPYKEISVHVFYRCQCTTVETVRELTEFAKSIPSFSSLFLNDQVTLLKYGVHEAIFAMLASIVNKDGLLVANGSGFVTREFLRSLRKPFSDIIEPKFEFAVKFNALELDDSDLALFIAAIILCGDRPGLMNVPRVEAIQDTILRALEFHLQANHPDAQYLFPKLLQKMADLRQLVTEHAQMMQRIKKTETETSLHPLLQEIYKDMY
Vitamin D3 receptor (Homo sapiens), sequence (P11473 whole entry, looked up): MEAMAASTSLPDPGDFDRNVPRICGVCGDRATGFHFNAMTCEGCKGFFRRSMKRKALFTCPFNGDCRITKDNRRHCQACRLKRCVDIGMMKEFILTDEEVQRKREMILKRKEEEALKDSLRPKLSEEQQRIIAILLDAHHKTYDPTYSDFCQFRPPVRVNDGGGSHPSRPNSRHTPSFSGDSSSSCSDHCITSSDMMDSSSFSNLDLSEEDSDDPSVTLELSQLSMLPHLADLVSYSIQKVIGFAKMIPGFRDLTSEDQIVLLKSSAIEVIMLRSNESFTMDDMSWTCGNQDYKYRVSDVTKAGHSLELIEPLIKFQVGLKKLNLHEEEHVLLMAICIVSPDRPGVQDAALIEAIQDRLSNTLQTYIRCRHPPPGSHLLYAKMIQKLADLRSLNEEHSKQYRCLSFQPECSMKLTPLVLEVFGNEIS
Peroxisome proliferator-activated receptor alpha (Homo sapiens), sequence (Q07869 whole entry, looked up): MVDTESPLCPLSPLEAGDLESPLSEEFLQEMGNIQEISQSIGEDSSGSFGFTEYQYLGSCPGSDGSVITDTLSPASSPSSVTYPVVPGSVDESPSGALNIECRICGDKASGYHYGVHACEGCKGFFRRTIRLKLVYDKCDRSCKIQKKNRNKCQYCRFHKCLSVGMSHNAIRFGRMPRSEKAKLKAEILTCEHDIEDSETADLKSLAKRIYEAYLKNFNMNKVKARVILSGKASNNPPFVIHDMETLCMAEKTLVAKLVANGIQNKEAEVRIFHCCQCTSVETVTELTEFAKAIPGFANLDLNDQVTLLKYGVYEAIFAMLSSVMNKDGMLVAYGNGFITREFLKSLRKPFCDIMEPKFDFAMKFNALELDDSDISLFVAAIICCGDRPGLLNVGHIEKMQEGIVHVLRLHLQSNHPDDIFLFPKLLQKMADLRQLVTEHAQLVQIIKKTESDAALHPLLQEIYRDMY
Thyroid hormone receptor beta (Homo sapiens), sequence (P10828 whole entry, looked up): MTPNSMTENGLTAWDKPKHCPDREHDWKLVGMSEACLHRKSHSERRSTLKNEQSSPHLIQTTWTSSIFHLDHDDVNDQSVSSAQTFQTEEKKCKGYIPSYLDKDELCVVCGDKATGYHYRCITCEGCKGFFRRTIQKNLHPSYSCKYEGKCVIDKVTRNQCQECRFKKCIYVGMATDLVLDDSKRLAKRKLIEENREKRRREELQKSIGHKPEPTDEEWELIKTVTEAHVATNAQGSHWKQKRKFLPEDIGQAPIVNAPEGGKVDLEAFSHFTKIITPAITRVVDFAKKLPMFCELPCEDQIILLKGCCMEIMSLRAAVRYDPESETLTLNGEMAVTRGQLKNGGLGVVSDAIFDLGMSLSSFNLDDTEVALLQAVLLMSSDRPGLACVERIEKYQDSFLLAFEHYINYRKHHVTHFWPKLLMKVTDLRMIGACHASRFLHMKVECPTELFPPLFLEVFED
Peroxisome proliferator-activated receptor gamma (Homo sapiens), sequence (P37231 whole entry, looked up): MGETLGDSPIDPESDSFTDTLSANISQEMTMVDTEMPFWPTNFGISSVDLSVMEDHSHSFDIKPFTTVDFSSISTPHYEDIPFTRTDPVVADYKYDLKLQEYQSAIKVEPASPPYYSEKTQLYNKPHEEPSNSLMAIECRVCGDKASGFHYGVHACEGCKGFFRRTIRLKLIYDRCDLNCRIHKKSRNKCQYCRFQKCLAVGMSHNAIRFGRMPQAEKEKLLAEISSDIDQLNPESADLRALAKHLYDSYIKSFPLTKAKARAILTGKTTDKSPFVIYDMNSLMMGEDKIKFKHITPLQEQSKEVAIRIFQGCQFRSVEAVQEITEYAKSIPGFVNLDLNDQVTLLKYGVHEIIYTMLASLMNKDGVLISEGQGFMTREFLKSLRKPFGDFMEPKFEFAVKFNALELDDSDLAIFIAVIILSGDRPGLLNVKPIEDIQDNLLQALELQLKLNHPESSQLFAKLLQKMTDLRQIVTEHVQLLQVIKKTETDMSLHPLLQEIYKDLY

In the case of `CCCCCCCC(=O)Oc1c(Br)cc(C#N)cc1Br`, the Potency result in test [1], in [4], in test [5], in test [9] and in test [11] was “inactive” throughout. In addition, the call in test [2] and in [13] was inactive. The max response is -14.9% in [3]; -5.85% in test [6]; -20.9% (inactive) in test [7]; -6.14% (inactive) in test [10]; -8.28% (inactive) in [12]. Besides, in test [8], the activation was -2.23% (inactive).

Turning to `FC(F)(F)c1ccc(Cl)c(Cl)c1`, the max response was 40.3% in [14]; -13.8% in [3]; 5.97% in test [6]; -9.01% (inactive) in test [7]; 0.167% (inactive) in test [18]; -4.28% (inactive) in test [19]. In addition, the results for the max response in [10] and in test [12] were -13.4% (inactive) and -0.267% (inactive), respectively. The Potency entry in test [15], in [4], in test [5], in [9] and in test [11] was “inactive” throughout. Besides, the result in test [16], in test [2] and in test [13] was inactive. Besides, the activation was -5.24% (inactive) in [17] and -0.0768% (inactive) in test [8].

`c1ccc2cc3ccccc3cc2c1`: in [16], the result was inactive. The Potency entry in [1], in [4], in test [5] and in [11] was “inactive” each time. Besides, the max response is -12.9% in test [3]; 21.2% in [6]; -8.21% (inactive) in test [7]; -0.274% (inactive) in test [18]; -8% (inactive) in [19]; -2.63% (inactive) in test [10]. The max response in [12] is 4.65% (inactive). In addition, in [20], the activation is 1.49% (inactive).

For `C[C@]12CCC(=O)C=C1CC[C@@H]1[C@@H]2[C@@H](O)C[C@]2(C=O)[C@@H](C(=O)CO)CC[C@@H]12`, the Potency entry in test [1], in test [4], in test [9] and in test [11] was “inactive” throughout. The molecule was called inactive in test [2] and in [13]. Also, the max response in [3] was 19.7%; in test [6], -18.8%; in [7] it was 1.07% (inactive); in test [18], 0.506% (inactive); in [19] it was -8.31% (inactive); in test [10], -8.63% (inactive). In addition, the max response in test [12] is -0.971% (inactive). Also, the figures for the activation in test [17], in test [8] and in [20] were -0.611% (inactive), -3.08% (inactive) and -0.37% (inactive), respectively.

Consider `c1ccc(B(c2ccccc2)c2ccccc2)cc1`, for which the max response was -3.44% in test [14]; 7.43% in test [3]; 3.4% in [6]; -24.3% (inactive) in [7]; -0.443% (inactive) in [18]; 1.02% (inactive) in test [12]. Also, the Potency entry in test [15], in [1], in [4], in test [5], in test [9] and in [11] was “inactive” in each case. The activation in [17] was -0.854% (inactive); in [8], -3.07% (inactive); in test [20] it was 1.54% (inactive).

Turning to `Nc1ccc(N)c2c1C(=O)c1c(N)ccc(N)c1C2=O`, the molecule was called inactive in test [16], in test [2] and in [13]. Also, the Potency result in [1], in [4], in test [5] and in test [11] was “inactive” each time. Besides, the max response is -9.83% in test [3]; 7.09% (inactive) in test [18]; -2.4% (inactive) in [19]; -28.2% (inactive) in [10]; -7.59% (inactive) in test [12]. For the same molecule, the activation in test [8] was 7.06% (inactive); in test [20], 12.2% (inactive).

Consider `Cl[Si](Cl)(Cl)c1ccccc1`, for which the max response in [14] was 13.6%; in test [3], -15.8%; in [6] it was -7.94%; in test [7], -5.52% (inactive); in test [19], -8.94% (inactive); in test [12] it was 1.77% (inactive). Moreover, the Potency result in test [15], in [1], in test [4], in test [5], in test [9] and in test [11] was “inactive” each time. Moreover, the call in test [16], in test [2] and in test [13] was inactive. The activation was -5.69% (inactive) in [17], -0.0547% (inactive) in test [8] and -0.059% (inactive) in test [20].

The record behind these values is PubChem BioAssay (NCATS).
